Bioassay records: PubChem BioAssay, several laboratories
Compounds with a hit are over-represented: about 6.6% of the library has one in this group of screens.
NR3A LBD binder: modulators (binders) of human NR3A ligand-binding domain; 340,000 compounds, 2.5% hits; Tm shift relative to glycine control, % at 25 µM; NR3A LBD differential scanning fluorimetry, Tm shift; 0% = protein alone, 100% = glycine-bound protein;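 active = melting temperature shift of at least 10% of the positive control shift, at one fixed dose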
Beta apoptosis: beta cell apoptosis inhibition | protection from apoptosis, % (test concentration not listed) | INS-1E cytokine-induced death, ATP luminescence, 48 h; percent of positive-control rescue, neutral wells zero | 300,000 compounds, 0.8% hits | AID 435005;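 active = Every replicate reaches about 75%, or at least half do and their mean reaches it too, limit read from the data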;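 note: 0% = cytokine-treated negative control wells and 100% = positive control rescue; higher means more ATP so stronger rescue from cytokine killing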
MPTP block: blocks calcium-induced mitochondrial swelling; 360,000 compounds, 1.4% hits; isolated mouse mitochondria, Ca2+ swelling absorbance, 30 min; inhibition, % at 10 µM; AID 602449;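 active = inhibition of 50% or more, scaled per plate between neutral and stimulator controls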;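 note: 0% = DMSO wells given calcium and 100% = 1 mM EGTA wells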
Gli-Sufu block: Gli-Sufu pathway antagonism; 340,000 compounds, 0.74% hits; inhibition, % at 5 µM; Sufu-KO-LIGHT fibroblasts, Gli luciferase reporter luminescence;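 active = inhibition above about 55%, limit read from the data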;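 note: 0% = DMSO-treated cells and 100% = wells with medium but no cells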
Mdm2-MdmX inh: human Mdm2/MdmX binding inhibition; O15151+Q00987; SaOS-2 split-luciferase Mdm2/MdmX complementation, luminescence; inhibition, % at 8 µM; 330,000 compounds, 3% hits; AID 485346;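 active = inhibition of at least 50% at 8 µM in the primary screen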
Target sequence (O15151 whole entry, looked up): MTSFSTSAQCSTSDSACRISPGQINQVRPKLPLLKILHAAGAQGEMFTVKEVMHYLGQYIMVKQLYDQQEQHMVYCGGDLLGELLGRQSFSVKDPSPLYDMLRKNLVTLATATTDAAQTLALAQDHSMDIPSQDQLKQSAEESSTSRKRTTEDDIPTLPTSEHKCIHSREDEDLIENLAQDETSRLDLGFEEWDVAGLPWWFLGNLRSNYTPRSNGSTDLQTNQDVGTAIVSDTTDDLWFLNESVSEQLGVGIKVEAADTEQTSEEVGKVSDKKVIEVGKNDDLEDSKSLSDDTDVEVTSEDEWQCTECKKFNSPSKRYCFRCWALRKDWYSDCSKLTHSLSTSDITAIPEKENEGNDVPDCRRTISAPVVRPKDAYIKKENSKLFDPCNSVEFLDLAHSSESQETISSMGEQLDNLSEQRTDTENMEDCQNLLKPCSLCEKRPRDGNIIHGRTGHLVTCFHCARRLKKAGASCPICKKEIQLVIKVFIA
Target sequence (Q00987 whole entry, looked up): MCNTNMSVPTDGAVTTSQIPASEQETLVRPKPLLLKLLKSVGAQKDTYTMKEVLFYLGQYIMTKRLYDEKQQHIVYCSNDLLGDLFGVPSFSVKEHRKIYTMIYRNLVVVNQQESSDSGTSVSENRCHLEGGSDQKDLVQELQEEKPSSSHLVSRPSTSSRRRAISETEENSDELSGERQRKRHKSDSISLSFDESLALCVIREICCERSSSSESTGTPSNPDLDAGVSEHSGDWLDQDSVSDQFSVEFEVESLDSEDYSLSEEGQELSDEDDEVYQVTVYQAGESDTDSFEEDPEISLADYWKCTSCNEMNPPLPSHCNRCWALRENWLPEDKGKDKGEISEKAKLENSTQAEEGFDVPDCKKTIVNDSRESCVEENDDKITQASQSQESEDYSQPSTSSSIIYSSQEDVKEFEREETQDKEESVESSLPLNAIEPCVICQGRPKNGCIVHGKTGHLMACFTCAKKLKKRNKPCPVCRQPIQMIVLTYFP
CSC inhib: cancer stem cell inhibition; cancer stem cell-like cells viability, luminescence; inhibition, % at 7.5 µM; 300,000 compounds, 1.1% hits; AID 2717; in the data active = inhibition above about 75%; tested in HMLE shEcad cells
* hit, by the source's call; · = no result shown.

SMILES | NR3A LBD binder | Beta apoptosis | MPTP block | Gli-Sufu block | Mdm2-MdmX inh | CSC inhib
O=C(CNC(c1ccccc1)c1ccccc1)Nc1ccccc1-c1ccccc1 | 16.9* | 3.5 | 2.4 | 15.4 | 6.6 | 38.6
O=S(=O)([O-])C(c1ccccc1)[n+]1ccccc1 (stereo unspecified) | 21.1* | -3.0 | 0.5 | -9.2 | -11.2 | -0.9
NC(=O)CC(NC(=O)Cc1ccc(Br)cc1)c1ccc(NC2CCCCCC2)c([N+](=O)[O-])c1 (stereo unspecified) | 2.9 | -8.0 | -1.5 | -15.3 | 39.0 | 76.1*
O=C1C=C(NCCN2CCOCC2)C(=O)c2cnccc21 | · | 98.0* | · | · | · | -14.3
Cc1ccc(NC(=O)Nc2nc3ccccc3s2)cc1NC(=O)Nc1nc2ccccc2s1 | 27.9* | 30.0 | -0.3 | -8.5 | 23.1 | 28.0
CC1=C(C(=O)N(C)C)CC(CC(=O)NC2CCCCC2)C(=O)N1CCC1=CCCCC1 (stereo unspecified) | · | · | 0.2 | · | · | ·
CN(CCCCCCCCCCN(C)C(=O)Oc1cccc([N+](C)(C)C)c1)C(=O)Oc1cccc([N+](C)(C)C)c1 | -3.5 | · | -0.2 | -1.6 | 6.1 | ·
Cc1ccc(C(=O)COc2ccccc2C(=O)Nc2ccccc2)cc1 | 2.4 | 4.5 | 4.1 | -5.3 | 43.5 | -1.3
Oc1c(C=NCc2ccc(F)cc2)[nH]c2ccc(Br)c(Cl)c12 | · | -27.5 | · | · | 25.7 | 0.4
O=C(O)COc1ccc(/C=C/c2ccc3cccc([N+](=O)[O-])c3n2)cc1 | 18.4* | 3.8 | -10.4 | -4.4 | -20.1 | 1.4
COc1ccc(Nc2nnc(SC(C(=O)Nc3ccc(OC)c(Cl)c3)c3ccccc3)s2)cc1 (stereo unspecified) | 25.2* | -0.9 | -0.5 | 15.2 | 45.9 | 29.6
C=CC[C@H](CC(=O)N[C@H](CO)Cc1ccccc1)C(=O)N[C@H](COC(=O)[C@@H](CC=C)Cc1ccc(F)cc1)Cc1c[nH]c2ccccc12 | -1.0 | · | 1.6 | 34.0 | · | ·
COc1ccc(-c2sc3ccc(N4CCOCC4)cc3c2C#CCCO)cc1 | -15.1 | -1.8 | 0.2 | -1.2 | 46.6 | 122.6*
CCCCCNC(=O)C1CC=CCC1C(=O)O (stereo unspecified) | 11.6* | -6.1 | -0.6 | 3.2 | -19.5 | -7.5
CC1CC(C)C[N+](=C2C=C(N3CCCC3)CC(C)(C)C2)C1 (stereo unspecified) | 0.5 | · | -1.7 | 86.0* | · | ·
Cc1cccc(NS(=O)(=O)c2cc(C(=O)OCC(=O)Nc3cc(C)on3)ccc2C)c1 | -13.2 | -4.5 | 0.3 | · | 9.5 | 22.1
CCOc1ccc(CCN2C(=S)N([C@@H](CC(C)C)CN3CCCC3CN3C(=S)NC[C@@H]3Cc3ccc(O)cc3)C[C@@H]2Cc2ccc(O)cc2)cc1 (stereo partly specified) | 34.5* | · | 1.0 | 9.4 | · | ·
CN(C)CCCC(C)(O)C(Cc1ccccc1)c1ccccc1 (stereo unspecified) | 14.0* | -10.0 | 0.5 | 2.8 | -6.5 | -14.8
Cc1ccc(Nc2ccc(C(=O)NCCc3ccccc3)cn2)cc1 | 24.1* | -1.8 | 1.8 | -17.7 | 20.2 | 21.6
COc1ccc(-c2cc(C(=O)Nc3ccc(Cl)cc3Cl)c3ccccc3n2)cc1OC | -6.1 | 46.7 | -0.2 | -4.5 | -19.6 | -22.2
Cc1ccc(N2C(=O)N(CC(=O)c3cc(C)ccc3C)C(=O)C2C)cc1 (stereo unspecified) | 12.7* | -6.4 | 2.6 | 13.0 | -31.2 | 1.6
COc1ccc(OC)c(N/C(=N/c2nc(C)cc(C)n2)NC(C)=O)c1 | 2.0 | -1.4 | 0.7 | 28.4 | -3.5 | -2.9
Cc1cc(NS(=O)(=O)c2ccc(NC(=O)c3c(F)c(F)c(F)c(F)c3F)cc2)nc(C)n1 | 0.8 | -2.2 | 0.5 | 3.4 | -26.9 | -0.1
COc1cc(/C=C(\C#N)c2nc3ccccc3[nH]2)cc(OC)c1O | -0.6 | 6.4 | 2.1 | -6.3 | · | 4.4
O=C(/C=C/c1ccc([N+](=O)[O-])cc1)c1cccnc1 | 23.5* | 1.2 | 0.2 | -6.3 | 32.0 | 2.5
COc1ccc(/C=C/C(=O)c2ccc(O)cc2)cc1 | 11.0* | -3.1 | 1.1 | -19.6 | -62.8 | -3.6
COc1cccc(C(C)(O)c2nc(-c3cccc(C(C)C)c3)cs2)c1 (stereo unspecified) | · | · | 3.8 | · | · | ·
Oc1ccc(Br)cc1C=Nc1ccc2c3c(cccc13)CC2 | -3.9 | 6.1 | 1.6 | 11.4 | 29.3 | 5.9
Cc1ccc(NC(=O)c2ccc3ncsc3c2)cc1S(=O)(=O)N(C)C | · | -1.2 | · | · | -97.6 | -17.7
CC1=C(C(=O)N(C)C)CC(CC(=O)NC2CCCC2)C(=O)N1Cc1ccccc1 (stereo unspecified) | · | · | -0.1 | · | · | ·
